Results from PubChem BioAssay (NCI).
This is part of a sample that, as a whole, favours compounds with a hit. Of some 79,000 tested, about 15% had one in any assay. Calls of active or inactive are those of the source. Cut-off read from the data, not from the text of the source: active = growth inhibition above about 70%; inactive = the rest.

Test: NCI Yeast Anticancer Drug Screen. Data for the wt1 strain (AID 149);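 note: 0% = growth of vehicle-treated wt1 cultures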
Settings: S. cerevisiae wt1 strain (SPY 50644) growth inhibition, hits give high values
Experimental: Growth inhibition of yeast strains with defined genetic alterations is measured as a screen for potential anti-cancer activity. Selected strains with alterations in DNA damage repair or cell cycle control were exposed to compounds and growth inhibition was measured relative to vehicle treated controls. The strain used in this assay is wt1

Measured: growth inhibition

COC(=O)C1=C(C(=O)OC)C2OC1c1cc3ccccc3cc12
active: at 33.0 µM 97% | at 100.0 µM 99%
inactive: at 1.2 µM 7% | at 3.7 µM 14% | at 11.0 µM 37%

CCCCCCCCCCCCCCCCP(=O)(O)OCC(N)C(=O)O (stereo not given)
inactive: at 1.2 µM -38% | at 3.7 µM -46% | at 11.0 µM -46% | at 33.0 µM -31%
active: at 100.0 µM 97%

CNC(=O)ON(C(C)=O)C(=O)NC
inactive: at 1.2 µM -60% | at 3.7 µM -52% | at 11.0 µM -58% | at 33.0 µM -65% | at 100.0 µM -60%

c1cc2c(cc1C1OC[C@H]3[C@@H](c4ccc5c(c4)OCO5)OC[C@@H]13)OCO2 (stereo not given in full)
inactive: at 1.2 µM -1% | at 3.7 µM -6% | at 11.0 µM 1% | at 33.0 µM -20% | at 100.0 µM -8%

Cn1cc(NC(=O)c2cc(NC(=O)CN=C(N)N)cn2C)cc1C(=O)NCCC(=N)N
active: at 33.0 µM 85% | at 100.0 µM 96%
inactive: at 1.2 µM 17% | at 3.7 µM 26% | at 11.0 µM 24%

Nc1ccccc1C(=O)OCCc1ccccc1
active: at 100.0 µM 92%
inactive: at 1.2 µM -25% | at 3.7 µM -6% | at 11.0 µM -23% | at 33.0 µM -26%

Nc1nc(-c2ccccc2)c(-c2ccccc2)[se]1
inactive: at 1.2 µM -2% | at 3.7 µM -1% | at 11.0 µM -1% | at 33.0 µM -2% | at 100.0 µM 3%

O=C1C=CC(=O)C1(Br)Br
active: at 100.0 µM 99%
inactive: at 1.2 µM -1% | at 3.7 µM 0% | at 11.0 µM 8% | at 33.0 µM 66%
